This is part of a sample that, as a whole, favours compounds with a hit. Of some 83,000 tested, about 20% had one in any assay.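 Treatment: one concentration, 48 hours, 96-well format. Scoring: percent growth, with anything below 10 considered active.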 Active and inactive are the calls of the source.
Key:
Assay in all cases: NCI-60 one-dose screen, 48 h (100 = growth as untreated, 0 = no growth, -100 = all killed)
Conditions in all cases: 10 µM unless noted
SR leukemia = tested on: SR leukemia
RPMI-8226 leukemia = tested on: RPMI-8226 leukemia
OVCAR-8 ovarian = tested on: OVCAR-8 ovarian
OVCAR-5 ovarian = tested on: OVCAR-5 ovarian
OVCAR-4 ovarian = tested on: OVCAR-4 ovarian
IGROV1 ovarian = tested on: IGROV1 ovarian
OVCAR-3 ovarian = tested on: OVCAR-3 ovarian
HS 578T breast = tested on: HS 578T breast
NCI/ADR-RES ovarian = tested on: NCI/ADR-RES ovarian
T-47D breast = tested on: T-47D breast
BT-549 breast = tested on: BT-549 breast
MDA-MB-435 melanoma = tested on: MDA-MB-435 melanoma
SW-620 colon = tested on: SW-620 colon
MCF7 breast = tested on: MCF7 breast
HCT-116 colon = tested on: HCT-116 colon
HCC-2998 colon = tested on: HCC-2998 colon
KM12 colon = tested on: KM12 colon
SK-OV-3 ovarian = tested on: SK-OV-3 ovarian

Measured: growth

CC[C@]1(O)CC2CN(CCc3c([nH]c4ccccc34)C(C(=O)OC)(c3cc4c(cc3OC)N(C=O)[C@H]3[C@@](O)(C(=O)OC)[C@H](OC(C)=O)[C@]5(CC)[C@@H]6C[C@@H]6CN6CC[C@]43[C@@H]65)C2)C1 (some centres undefined)
active: IGROV1 ovarian 8.34% | OVCAR-3 ovarian -53.6% | HS 578T breast -2.32% | NCI/ADR-RES ovarian -6.57% | BT-549 breast -2.67% | MDA-MB-435 melanoma -53.2% | HCT-116 colon -17.5% | KM12 colon -17.5%
inactive: SR leukemia 12.7% | RPMI-8226 leukemia 23.4% | OVCAR-8 ovarian 10.3% | OVCAR-5 ovarian 29.6% | OVCAR-4 ovarian 45.5% | T-47D breast 72.1% | SW-620 colon 23.1% | MCF7 breast 12.1% | HCC-2998 colon 12.2%

CSc1nnc(-c2cc3c([nH]c4ccccc43)c(-c3cccc(O)c3)n2)n1-c1ccc(C)cc1
inactive: RPMI-8226 leukemia 19.3% | OVCAR-8 ovarian 34.8% | OVCAR-5 ovarian 72.6% | OVCAR-4 ovarian 54.1% | IGROV1 ovarian 51% | HS 578T breast 37.3% | NCI/ADR-RES ovarian 43.1% | T-47D breast 24.5% | BT-549 breast 34.5% | SW-620 colon 30% | HCT-116 colon 23.8% | HCC-2998 colon 54.2% | KM12 colon 26.3%
active: SR leukemia 5.99% | OVCAR-3 ovarian 1.33% | MDA-MB-435 melanoma -49.5% | MCF7 breast 5.16%

CCOC(=O)c1c(-c2ccc(OC)cc2)c(C#N)c2c(C#N)c(N)nn2c1N
active: SR leukemia 0.886% | OVCAR-3 ovarian 5.29% | MDA-MB-435 melanoma -38.2%
inactive: RPMI-8226 leukemia 13.8% | OVCAR-8 ovarian 43.9% | OVCAR-5 ovarian 70.1% | OVCAR-4 ovarian 68.1% | SK-OV-3 ovarian 45.8% | HS 578T breast 27.7% | NCI/ADR-RES ovarian 17.8% | T-47D breast 12% | SW-620 colon 26.9% | MCF7 breast 13.2% | HCT-116 colon 16% | HCC-2998 colon 62.9% | KM12 colon 23.6%

O=C1OCC2=C1C(c1cccc(C(F)(F)F)c1)c1cc3c(cc1N2CCO)OCCO3 (centres undefined)
inactive: SR leukemia 13.3% | RPMI-8226 leukemia 22.2% | OVCAR-8 ovarian 11.4% | OVCAR-5 ovarian 45.9% | OVCAR-4 ovarian 66.3% | IGROV1 ovarian 38% | HS 578T breast 27.8% | NCI/ADR-RES ovarian 22.2% | T-47D breast 51% | BT-549 breast 41.7% | SW-620 colon 24.5% | MCF7 breast 23.1% | HCT-116 colon 10.3% | KM12 colon 16.9%
active: OVCAR-3 ovarian -4.23% | MDA-MB-435 melanoma -41.1% | HCC-2998 colon 8.81%

COc1cc(-c2nc3occn3c2-c2ccnc(NCCCNS(=O)(=O)c3ccc(O)cc3)n2)ccc1F
inactive: SR leukemia 74.2% | RPMI-8226 leukemia 97% | OVCAR-8 ovarian 98.4% | OVCAR-5 ovarian 138% | OVCAR-4 ovarian 129% | IGROV1 ovarian 97.8% | OVCAR-3 ovarian 117% | HS 578T breast 93% | NCI/ADR-RES ovarian 104% | T-47D breast 84.8% | BT-549 breast 116% | MDA-MB-435 melanoma 47.7% | SW-620 colon 115% | MCF7 breast 92.1% | HCT-116 colon 86.1% | HCC-2998 colon 112% | KM12 colon 99.8%

Cc1ccc2c(c1)C(C)Cc1c(ncnc1-n1cnc3cc(C)ccc31)N2C (centres undefined)
inactive: OVCAR-5 ovarian 79% | OVCAR-4 ovarian 61.7% | OVCAR-3 ovarian 20.2% | HS 578T breast 31.6% | T-47D breast 55.9% | SW-620 colon 22.7% | MCF7 breast 12.6% | HCT-116 colon 11.2% | HCC-2998 colon 21.7% | KM12 colon 16.5%
active: SR leukemia 1.44% | RPMI-8226 leukemia -0.691% | OVCAR-8 ovarian 0.0907% | SK-OV-3 ovarian 5.86% | NCI/ADR-RES ovarian 5.12% | BT-549 breast -0.751% | MDA-MB-435 melanoma 4.21%

Cc1cccc(Cc2cnc(NC(=O)CCCOc3ccc(Cl)cc3)s2)c1
active: OVCAR-3 ovarian 7.26% | MDA-MB-435 melanoma -53.2%
inactive: SR leukemia 18.4% | RPMI-8226 leukemia 22.9% | OVCAR-8 ovarian 37.6% | OVCAR-5 ovarian 36.2% | OVCAR-4 ovarian 31.3% | IGROV1 ovarian 39.1% | HS 578T breast 21.4% | NCI/ADR-RES ovarian 32.3% | T-47D breast 33.5% | BT-549 breast 61.5% | SW-620 colon 25% | MCF7 breast 20% | HCT-116 colon 16.4% | HCC-2998 colon 48.9% | KM12 colon 21.8%

CC(Sc1ccccc1)C(=O)O (centres undefined)
inactive: SR leukemia 153% | RPMI-8226 leukemia 117% | OVCAR-8 ovarian 99.5% | OVCAR-5 ovarian 106% | OVCAR-4 ovarian 102% | IGROV1 ovarian 81.4% | OVCAR-3 ovarian 106% | HS 578T breast 115% | NCI/ADR-RES ovarian 111% | T-47D breast 105% | BT-549 breast 96.5% | MDA-MB-435 melanoma 96.5% | SW-620 colon 102% | MCF7 breast 99.5% | HCT-116 colon 88% | HCC-2998 colon 120% | KM12 colon 107%

CCN(C(=O)N1CCN(c2cc3c(cc2F)c(=O)c(C(=O)O)cn3C2CC2)CC1)c1nc(-c2ccccc2)cs1
active: BT-549 breast -9.57% | HCT-116 colon 6.31%
inactive: SR leukemia 10% | RPMI-8226 leukemia 12.5% | OVCAR-8 ovarian 30.2% | OVCAR-5 ovarian 35.7% | OVCAR-4 ovarian 55.5% | SK-OV-3 ovarian 63.8% | OVCAR-3 ovarian 15.9% | HS 578T breast 18.2% | NCI/ADR-RES ovarian 22.4% | T-47D breast 55.4% | MDA-MB-435 melanoma 27.3% | SW-620 colon 23.3% | MCF7 breast 14.9% | HCC-2998 colon 21% | KM12 colon 21.1%

Cn1cc(-c2nc3c(F)cc4[nH]ncc4c3c3c2CCCC3)c(C(F)F)n1
active: SR leukemia -16.9%
inactive: RPMI-8226 leukemia 27.7% | OVCAR-8 ovarian 73% | OVCAR-5 ovarian 71.2% | OVCAR-4 ovarian 100% | SK-OV-3 ovarian 37.2% | OVCAR-3 ovarian 84.4% | HS 578T breast 40.4% | NCI/ADR-RES ovarian 77.9% | T-47D breast 50.8% | BT-549 breast 31.1% | MDA-MB-435 melanoma 27.1% | SW-620 colon 56.3% | MCF7 breast 46.5% | HCT-116 colon 39.7% | HCC-2998 colon 90.6% | KM12 colon 23.2%

COc1ccc(/C(C)=C(\c2ccc(OCCN3CCCCCC3)cc2)c2ccc(OC(=O)C3CCCCC3)cc2)cc1
active: SR leukemia -20.1% | RPMI-8226 leukemia -55.1% | OVCAR-8 ovarian -47.3% | OVCAR-5 ovarian -24.7% | OVCAR-4 ovarian -28.4% | IGROV1 ovarian -49% | OVCAR-3 ovarian -86.9% | HS 578T breast -38.3% | NCI/ADR-RES ovarian -65.2% | T-47D breast -57% | BT-549 breast -78.2% | MDA-MB-435 melanoma -77.1% | SW-620 colon -49.8% | MCF7 breast -23.6% | HCT-116 colon -63.9% | HCC-2998 colon -79% | KM12 colon -54.1%

Nc1c(C(=O)Nc2ccncc2)sc2nc3c(cc12)CCCCCCCC3
active: SR leukemia -27.5% | RPMI-8226 leukemia -49% | OVCAR-8 ovarian -90.6% | OVCAR-5 ovarian -75.8% | OVCAR-4 ovarian -84.6% | IGROV1 ovarian -73.7% | OVCAR-3 ovarian -81.8% | HS 578T breast -37.1% | NCI/ADR-RES ovarian -64.8% | T-47D breast -71.2% | BT-549 breast -60.8% | MDA-MB-435 melanoma -89.9% | SW-620 colon -69.2% | MCF7 breast -83.4% | HCT-116 colon -76.3% | HCC-2998 colon -54.3% | KM12 colon -80.4%

CN(C)C(=O)c1cc2cnc(Nc3ccc(-c4csc5c(=S)cc(N6CCOCC6)oc45)cc3)nc2n1C1CCCC1
inactive: OVCAR-5 ovarian 17% | OVCAR-4 ovarian 18.5% | SK-OV-3 ovarian 16.4% | OVCAR-3 ovarian 13.6% | MDA-MB-435 melanoma 17.3%
active: SR leukemia -3.12% | RPMI-8226 leukemia -35.9% | OVCAR-8 ovarian 7.87% | HS 578T breast 5.04% | T-47D breast -3.44% | BT-549 breast 9.89% | SW-620 colon 4.89% | MCF7 breast -5.27% | HCT-116 colon 2.89% | HCC-2998 colon 8.51% | KM12 colon 6.53%
